Screening results: PubChem BioAssay, National Center for Advancing Translational Sciences (NCATS)
ASM inhibitor: inhibitors of human secretory acid sphingomyelinase | placental ASM, HMU-PC fluorogenic substrate, 60 min | Potency, µM (titrated, usually from 57.5 µM), actives largely listed as inhibitors | hit rate 0.006% among 340,000
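Human placenta-derived ASM preincubated with compound 10 min at room temperature, then reacted with 9 uM (final) fluorogenic HMU-PC substrate for 60 min at 37 C. Stop solution raises pH to 10; fluorescence read at Ex 386/Em 447 nm.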
Apoferritin bind: candidate novel general anesthetic via apoferritin binding; apoferritin/1-aminoanthracene competitive binding, fluorescence; Potency, µM (highest dose often 77.5 µM), actives largely listed as inhibitors; hit rate 0.074% among 350,000; also: nearly all actives have a fitted effect of over 20% in size
Target sequence (P02791 2-175 limits assumed): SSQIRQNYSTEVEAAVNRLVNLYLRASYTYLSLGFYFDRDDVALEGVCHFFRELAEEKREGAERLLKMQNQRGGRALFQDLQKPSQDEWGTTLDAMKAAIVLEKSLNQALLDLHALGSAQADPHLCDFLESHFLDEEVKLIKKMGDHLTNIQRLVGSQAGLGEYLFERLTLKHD
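Horse-spleen apoferritin (10 uM) was mixed with 50% saturated 1-aminoanthracene in PBS, exposed to compounds for 10 min at room temperature, and read for fluorescence (ex 380 nm, em 535 nm). Competitive displacement was fitted with a four-parameter Hill equation.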
BRCA1 expr up: activators of BRCA1 expression. hit rate 1.1% among 380,000. AID 624202. MCF7-BRCA1-FFLuc reporter, luminescence, 48 h; response scale: scaled: vehicle 0%, 10 µM genistein 100%. Potency, µM (titrated, usually from 46.1 µM), actives largely listed as activators; also: nearly all actives have a fitted effect of over 80% in size
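MCF7-BRCA1-FFLuc, 2000 cells/well; 2 h attach, 37 °C/5% CO2; compound 48 h; luciferase substrate 15 min; luminescence end-point. Norm. to genistein 10 microM max activation and DMSO; concentration-response curves fitted.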
TSG101-PTAP inh: blocks PTAP/TSG101 interaction to inhibit HIV-1 budding | Fluorescence polarization, FITC-PTAP peptide / Tsg101 binding | Potency, µM (series often up to 115 µM), actives largely listed as inhibitors | 340,000 tested, under 10 active | AID 493005; active = well fitted inhibition curve with a large enough effect in the main read-out, with a control signal flat, not every such curve was filed as active; inconclusive = small, poorly fitted or top-dose-only effect, or effect the other way, or a change in a side signal; inactive = no such curve, though single readings can be large or run the other way
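Tsg101 binding domain (10 uM final) was mixed with compound and a FITC-labeled PTAP peptide (50 nM final) in HEPES pH 7.5 buffer with NaCl, Tween 20, EDTA and TCEP; fluorescence polarization was read after 20 min at r.t.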
TSHR antagonist: human thyrotropin receptor antagonism; TSHR-expressing cells, TSH-stimulated cAMP HTRF, 2 h; active compounds read low; activity change, negative = inhibition, % at 11.5 µM; hit rate 0.2% among 330,000; AID 504810;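 active = activity change below a set negative limit, meaning inhibition stronger than a set level, cut at about -70% in these data; inconclusive = activity change between two set negative limits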
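Read-out is FRET at 665 nm (cryptate excitation 337 nm) from a cryptate-tagged anti-cAMP antibody, competed by cell cAMP against cAMP-d2. Compounds are tested on freshly harvested TSHR cells challenged with 4nM TSH (EC80) for 2 hours at 37 deg C.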
Hits are given with their value. Most compounds without a hit are left out; they make up all but 1.2% or so of the library. Unless noted, calls follow the shape of the dose curve; as a rule, active = well fitted curve in the direction sought with a large enough effect; inconclusive = small, poorly fitted or top-dose-only effect, or another doubt; inactive = no such curve, though single readings can be large; an effect the other way counts as inactive or inconclusive.

For CC(=O)N(C1=C(Cl)C(=O)c2ccccc2C1=O)C1CCCCC1 the results were ASM inhibitor inactive, Apoferritin bind inactive, BRCA1 expr up inactive, TSG101-PTAP inh inactive and TSHR antagonist -82.
N#Cc1nc(NCC2CC2)nc(Nc2ccccc2)n1 was read as Apoferritin bind inactive.
Screening CCC1CCCCN1S(=O)(=O)c1ccc(NC(=O)c2nc(S(C)(=O)=O)ncc2Cl)cc1 (stereo not given) returned ASM inhibitor inactive, Apoferritin bind inactive, BRCA1 expr up inactive, TSG101-PTAP inh inactive and TSHR antagonist -84.
For c1ccc(Cc2nc(-c3ccccn3)no2)cc1 the results were ASM inhibitor inactive, Apoferritin bind inactive, BRCA1 expr up 5.01µM, TSG101-PTAP inh inactive and TSHR antagonist inactive.
`CC1CCC(C(C)C)C(P(=O)(c2ccccc2)c2ccccc2)C1` (stereo not given) gave Apoferritin bind inactive.
`O=C(N/N=C/c1cccc2ccccc12)c1cccs1` gave ASM inhibitor inactive, Apoferritin bind inactive, BRCA1 expr up 4µM, TSG101-PTAP inh inactive and TSHR antagonist inactive.
For Cc1ccc(OCc2cc(C(=O)NC(C)Cc3cccnc3)no2)cc1C (stereo not given) the results were ASM inhibitor inactive, Apoferritin bind inconclusive, BRCA1 expr up inactive, TSG101-PTAP inh inactive and TSHR antagonist inactive.
Cc1cccc(OCC(=O)O/N=C(\N)c2ccccn2)c1C was read as ASM inhibitor inactive, Apoferritin bind inconclusive, BRCA1 expr up inconclusive, TSG101-PTAP inh inactive and TSHR antagonist inactive.
For CCCN1CCCC(c2cccc(S(C)(=O)=O)c2)C1 (stereo not given) the results were Apoferritin bind inactive.
O=C(N/N=C/c1ccc(OCc2ccccc2)cc1)c1cc[n+](Cc2ccccc2)cc1 was read as ASM inhibitor inactive, Apoferritin bind inconclusive, BRCA1 expr up 3.55µM, TSG101-PTAP inh inactive and TSHR antagonist inactive.
`Fc1ccc(/C=C/c2nnc(-c3cccs3)o2)cc1` gave ASM inhibitor inactive, Apoferritin bind inactive, BRCA1 expr up 2µM, TSG101-PTAP inh inactive and TSHR antagonist inactive.
COc1ccc2oc(=O)c(C(=O)Nc3cccc(C(=O)O)c3)cc2c1 was read as Apoferritin bind inactive.
CCCn1nnc(NC(=O)c2ccccc2Cl)n1 was read as ASM inhibitor inactive, Apoferritin bind inactive, BRCA1 expr up 11µM, TSG101-PTAP inh inactive and TSHR antagonist inactive.
COc1ccc(NC(=S)NC(=O)c2ccccc2)cn1 was read as ASM inhibitor inactive, Apoferritin bind inactive, BRCA1 expr up 11.2µM, TSG101-PTAP inh inactive and TSHR antagonist inactive.
`NCC(=O)N[C@@H](CCCN=C(N)N)C(=O)NCC(=O)N[C@@H](CC(=O)O)C(=O)N[C@@H](CO)C(=O)N1CCC[C@H]1C(=O)O` gave Apoferritin bind inactive.
`CN(C)c1ccc(/C=N/NC(=O)c2ccnn2C)cc1` gave ASM inhibitor inactive, Apoferritin bind inactive, BRCA1 expr up 12.6µM, TSG101-PTAP inh inactive and TSHR antagonist inconclusive.
For CCOC(=O)C1CCN(S(=O)(=O)c2c(Cl)ccc3nonc23)CC1 the results were Apoferritin bind inactive and TSHR antagonist -90.
Cc1sc2ncn(/N=C/c3cn(-c4ccccc4)nc3-c3ccccc3)c(=O)c2c1C was read as BRCA1 expr up inactive.
Screening O=C(Cc1ccc(OCC2CCCCC2)cc1)NO returned BRCA1 expr up inactive.
For O=C1Nc2ccccc2Nc2ncccc21 the results were ASM inhibitor inactive, Apoferritin bind inactive, BRCA1 expr up inactive, TSG101-PTAP inh inactive and TSHR antagonist inactive.
`O=C(O)/C=C\C(=O)Nc1ccc(Oc2ccccc2)cc1` gave ASM inhibitor inactive, Apoferritin bind inconclusive, BRCA1 expr up inactive, TSG101-PTAP inh inactive and TSHR antagonist inactive.
`COc1ccc(-n2nc(C(=O)NCC(=O)NCCCN3CCN(C)CC3)c3ccccc3c2=O)cc1OC` gave ASM inhibitor inactive, Apoferritin bind inactive, BRCA1 expr up inactive, TSG101-PTAP inh inactive and TSHR antagonist inactive.
For Cc1ccc(NC(=O)[C@@H](C)NC(=O)[C@@H]2Cc3ccccc3CN2)cc1 the results were ASM inhibitor inactive, Apoferritin bind inactive, BRCA1 expr up inactive, TSG101-PTAP inh inactive and TSHR antagonist inactive.
